Results published in PubChem BioAssay.

Assay: S. pombe growth modifiers, basal conditions – strain 972, OD600, 24 h, no modulator, primary screen (AID 1090);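 also: basal condition with compound alone and no growth modifier present; test concentration not given here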
Conditions: S. pombe 972 growth, higher = more signal, called active from +8 up or from −8 down

z-score, inactive:
CCCC1(C(=O)OC)C=C2C(=C(C)C(=O)C2C)CN1 (stereo not given) 0.883
NCCCCCNC(=O)[C@@H]1C[C@@H]2C(=O)N[C@@H](CCCCN)C(=O)N2[C@@H]1c1ccc(O)cc1 1.91
CCCN1C(=O)[C@]2(Cc3ccccc31)N=C(c1ccc(OCCCO)cc1)O[C@@H]2c1ccccc1 -2.93
CCN(CC)c1ccc(N2CC=CC34O[C@@H]5/C=C\CCCOC(=O)C5[C@H]3C(=O)N(C(C)CO)[C@@H]4C2=O)cc1 (stereo not given in full) -1.47
NC(=O)[C@H]1[C@@H]2C(=O)O[C@@H](c3ccccc3)[C@@H](c3ccccc3)N2[C@@H](c2ccc(OCCO)cc2)[C@]12C(=O)Nc1ccc(C#CCCO)cc12 0.547
CC(C)C(CO)N1C(=O)[C@@H]2[C@H]3C(=O)OCC=C[C@H]3OC23C=CCN(c2ccc(Cl)cc2)C(=O)[C@@H]13 (stereo not given in full) 0.123
C=CCNC(=O)[C@@H]1[C@H]2C(=O)O[C@H](c3ccccc3)[C@H](c3ccccc3)N2[C@H](c2ccccc2OCCO)[C@@]12C(=O)Nc1ccc(C#CCC(C(=O)OC)C(=O)OC)cc12 1.19
COc1ccc(C#Cc2ccc3c(c2)[C@]2(C(=O)N3)[C@H](C(=O)O)[C@H]3C(=O)O[C@H](c4ccccc4)[C@H](c4ccccc4)N3[C@@H]2c2ccc(O)cc2)cc1 -0.813
CCCC[C@@H](O)C1=C(COC)C[C@H]2C(=O)N(Cc3ccccc3)C(=O)[C@H]2[C@H]1CO -0.677
COC(=O)[C@@]1(Cc2ccc(F)cc2)[C@H]2c3cc(C(=O)N4CCCC4)n(Cc4ccc(C)c(F)c4F)c3C[C@H]2CN1C(=O)c1ccccc1 -0.0098
